Among the test systems are SK-MEL-2 melanoma; EKVX NSCLC; SN12C renal; UO-31 renal; TK-10 renal; ACHN renal; A498 renal; CCRF-CEM leukemia; MOLT-4 leukemia; SR leukemia.
What all share (assay): NCI-60 one-dose screen, 48 h (100 = growth as untreated, 0 = no growth, -100 = all killed)
What all share (conditions): 10 µM unless noted

These results are taken from PubChem BioAssay (NCI).

About 83,000 compounds went through this panel and 20% of them were active in at least one assay; those are over-represented in the sample as a whole.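 Growth was measured after 48 h exposure to one concentration of compound in 96-well plates. Values under 10 count as active.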 Values without a mark were called inactive. Calls of active or inactive are those of the source.

As for `O=c1c2ccccc2oc2ccc(OCCCCCN3CCCCCC3)cc12`, the growth with SK-MEL-2 melanoma was 99.4%; with EKVX NSCLC, 90.4%; with SN12C renal, 69.4%; with UO-31 renal, 68.1%; in the test on TK-10 renal, 72.2%; in the test with ACHN renal, 103%. Further, the growth was 82.7% in the test on A498 renal, 82.5% in the test with CCRF-CEM leukemia, 46.7% in the test with MOLT-4 leukemia and 46.9% in the test with SR leukemia.

On to `C=C(C)[C@@H]1CCC=C2CC[C@]3(C)[C@H](CC[C@@H]4[C@@]5(C)CCCNC(C)(C)[C@@H]5CC[C@]43C)[C@H]21`, for which the growth in the test on SK-MEL-2 melanoma was 77.9%; in the test with EKVX NSCLC, 94.6%; with SN12C renal, 65.2%; in the test on UO-31 renal, 75.4%; with TK-10 renal it was 104%; in the test on ACHN renal, 78.7%. Moreover, the growth in the test with A498 renal was 101%; in the test with CCRF-CEM leukemia it was 40.1%; with MOLT-4 leukemia, 0.148% (active); in the test with SR leukemia, -25.7% (active).

Consider `C=C1C(=O)O[C@H]2[C@H]1CC/C(COC(=O)CCCCCCCCC(=O)OC/C1=C/CC[C@@]3(C)O[C@H]3[C@H]3OC(=O)C(=C)[C@@H]3CC1)=C\CC[C@@]1(C)O[C@@H]21`, for which the growth was 22% in the test with SK-MEL-2 melanoma; 8.84% (active) in the test on EKVX NSCLC; -1.39% (active) with SN12C renal; -75.2% (active) in the test on UO-31 renal; 0.838% (active) in the test with TK-10 renal; -23.2% (active) with ACHN renal. Moreover, the growth is 96.8% in the test with A498 renal, 2.5% (active) in the test on CCRF-CEM leukemia, 3.83% (active) with MOLT-4 leukemia and -2.09% (active) in the test on SR leukemia.

For `Oc1ccc(CNNc2ccnc3c(O)cccc23)c2cccnc12`, the growth in the test with SK-MEL-2 melanoma is 31.4%; in the test with EKVX NSCLC, 8.17% (active); in the test on SN12C renal, 45.4%; in the test on UO-31 renal, 23.7%; with TK-10 renal, 30.7%; in the test with ACHN renal it was 15.2%. For the same compound, the growth in the test with A498 renal was 74.7%; in the test with CCRF-CEM leukemia, 18.7%; in the test on MOLT-4 leukemia, 13.4%; with SR leukemia, 20.4%.

For `Cc1nnc(/N=C2\NC(=O)/C(=C/c3ccc(N(C)C)cc3)S2)s1`, the growth in the test on SK-MEL-2 melanoma was 83.1%; with EKVX NSCLC, 82.8%; in the test on SN12C renal, 83.8%; with UO-31 renal, 70.6%; in the test with TK-10 renal, 87.3%; in the test on ACHN renal, 71.8%. The growth in the test on A498 renal was 67%; with CCRF-CEM leukemia, 62.6%; with MOLT-4 leukemia, 80.8%; in the test with SR leukemia it was 44.2%.

Regarding `C#CC[C@@H]1C[C@]2(C)[C@H]3CC[C@@H]4[C@H]5[C@H](C(=C)C)CC[C@]5(C(=O)O)CC[C@@]4(C)[C@]3(C)CC[C@H]2C(C)(C)[C@H]1O`, the growth with SK-MEL-2 melanoma was 80.3%; with EKVX NSCLC, 55.4%; in the test on SN12C renal, 39.3%; in the test on UO-31 renal, 23.5%; in the test with TK-10 renal, 85.7%; in the test with ACHN renal, 6.77% (active). Further, the growth is 82.7% in the test on A498 renal, 34.1% in the test on CCRF-CEM leukemia, 26.8% in the test on MOLT-4 leukemia and 45.5% with SR leukemia.

As to `Nc1ccc2c(c1)C(=O)C(=O)c1c-2nc2ccccn12`, the growth with SK-MEL-2 melanoma was -32.1% (active); in the test on EKVX NSCLC, 31.5%; in the test with SN12C renal, -81% (active); with UO-31 renal, -40.8% (active); in the test with TK-10 renal, 115%; in the test with ACHN renal, -58.8% (active). The growth is -19.3% (active) in the test with A498 renal, 13.6% in the test with CCRF-CEM leukemia, -32.8% (active) with MOLT-4 leukemia and 2.06% (active) in the test on SR leukemia.

For `COc1cc(C2=N/C(=C\c3cc4ccccc4nc3Oc3ccccc3)C(=O)N2C(=N)N)cc(OC)c1OC`, the growth with SK-MEL-2 melanoma is 84.7%; in the test on EKVX NSCLC it was 72.1%; in the test on SN12C renal it was 43.1%; with UO-31 renal, 55.3%; in the test with TK-10 renal, 80.6%; with ACHN renal it was 61.9%. Besides, the growth in the test with A498 renal is 69%; in the test with CCRF-CEM leukemia it was 87.3%; in the test on MOLT-4 leukemia, 85.1%; with SR leukemia, 63.8%.

On to `C#C[C@@]1(O)[C@@H](CO)O[C@@H](n2cnc3c(-c4ccccc4)ncnc32)[C@@H]1O`, for which the growth was 107% in the test on SK-MEL-2 melanoma; 97.7% with EKVX NSCLC; 102% in the test with SN12C renal; 92.5% in the test on UO-31 renal; 100% with TK-10 renal; 115% in the test with ACHN renal. Further, the growth was 106% in the test with A498 renal, 102% in the test on CCRF-CEM leukemia, 99.7% in the test with MOLT-4 leukemia and 101% in the test with SR leukemia.

Consider `C/C(=N/Nc1nc2ccccc2n1C)c1ccccn1`, for which the growth in the test with SK-MEL-2 melanoma was 39.8%; with EKVX NSCLC, 6.63% (active); with SN12C renal it was 10.1%; with UO-31 renal it was -16.4% (active); in the test with TK-10 renal it was 36.8%; in the test on ACHN renal, 10.3%. In addition, the growth is -29.8% (active) in the test on A498 renal, -6.15% (active) with CCRF-CEM leukemia, 1.82% (active) in the test on MOLT-4 leukemia and 3.01% (active) in the test with SR leukemia.

For the compound `O=C(Nc1cc(Nc2ncccc2-c2ncnc3nc[nH]c23)ccc1F)c1cc(C(F)(F)F)cc(C(F)(F)F)c1`, the growth is -40% (active) in the test with SK-MEL-2 melanoma; 20.4% with EKVX NSCLC; 16.5% with SN12C renal; -37.4% (active) in the test with UO-31 renal; -16.9% (active) with TK-10 renal; -7.8% (active) in the test with ACHN renal. The growth was -19.1% (active) in the test on A498 renal, 2.41% (active) in the test with CCRF-CEM leukemia, -33.6% (active) in the test on MOLT-4 leukemia and -21.1% (active) with SR leukemia.

On to `CCOC(=O)C1CCN(S(=O)(=O)/N=C2/NC(=O)NC2=C(Cl)Cl)CC1`, for which the growth was -23.4% (active) with SK-MEL-2 melanoma; 67.4% in the test on EKVX NSCLC; -35.1% (active) with SN12C renal; 8.22% (active) in the test with UO-31 renal; 33.1% in the test with TK-10 renal; 14.2% in the test on ACHN renal. Moreover, the growth is 23.9% with A498 renal, -53.4% (active) in the test on CCRF-CEM leukemia, -20.8% (active) in the test on MOLT-4 leukemia and -11.4% (active) in the test with SR leukemia.

On to `O=S(=O)(Nc1nccs1)c1ccc(Nc2nc(-c3ccncc3)cs2)cc1`, for which the growth in the test with SK-MEL-2 melanoma is 105%; with EKVX NSCLC, 107%; in the test on SN12C renal it was 97.4%; in the test with UO-31 renal it was 101%; with TK-10 renal, 120%; with ACHN renal it was 99.5%. The growth with A498 renal was 113%; with CCRF-CEM leukemia it was 104%; in the test with MOLT-4 leukemia it was 117%; with SR leukemia it was 111%.

In the case of `CC(C)NS(=O)(=O)c1cccc(-c2ccc3c(=O)n(CCCN)c4c(c3c2)C(=O)c2ccccc2-4)c1`, the growth in the test on SK-MEL-2 melanoma is 111%; in the test with EKVX NSCLC, 100%; with SN12C renal, 113%; with UO-31 renal, 93.2%; in the test on TK-10 renal, 96.8%; in the test with ACHN renal, 101%. The growth in the test on A498 renal was 103%; in the test on CCRF-CEM leukemia it was 88.2%; in the test with MOLT-4 leukemia, 95.6%; in the test on SR leukemia it was 77.6%.

Regarding `COC(=O)c1nc(-c2ccccc2)oc1S(=O)(=O)n1nc(C)cc1N`, the growth with SK-MEL-2 melanoma is 80.3%; in the test with EKVX NSCLC it was 87.8%; in the test on SN12C renal, 58.5%; with UO-31 renal, 51.4%; with TK-10 renal, 73.5%; in the test on ACHN renal, -86.2% (active). Moreover, the growth was 99.9% in the test on A498 renal, 9.2% (active) with CCRF-CEM leukemia, 14.6% in the test on MOLT-4 leukemia and 3.74% (active) in the test on SR leukemia.

As to `O=C1Nc2ccc(Cl)cc2/C1=N/c1nc(-c2ccc(F)cc2)cs1`, the growth in the test on SK-MEL-2 melanoma was 39.9%; with EKVX NSCLC, 44.5%; with SN12C renal, 54.8%; in the test on UO-31 renal it was 50.4%; in the test on TK-10 renal, 59.2%; in the test on ACHN renal, 48.5%. Further, the growth with A498 renal is 33.3%; with CCRF-CEM leukemia, 11.1%; in the test with MOLT-4 leukemia, 1.99% (active); in the test with SR leukemia, 1.96% (active).

On to `COc1ccc(-n2cc(COc3ccc4c5ccnc(C)c5n(CC(C)C)c4c3)nn2)cc1`, for which the growth with SK-MEL-2 melanoma was 87.7%; with EKVX NSCLC, 69%; in the test with SN12C renal, 77%; in the test on UO-31 renal it was 71%; in the test on TK-10 renal, 70.5%; in the test with ACHN renal, 64.6%. Moreover, the growth was 53.6% in the test on A498 renal, 72.9% in the test on CCRF-CEM leukemia, 24.4% with MOLT-4 leukemia and 22.6% in the test with SR leukemia.

With `COc1cc(-c2cn(-c3ccc(Cl)c(Cl)c3)c(=O)[nH]2)cc(OC)c1OC`, the growth is 97% with SK-MEL-2 melanoma; 95.3% in the test with EKVX NSCLC; 87.5% in the test on SN12C renal; 93.6% in the test with UO-31 renal; 94.7% in the test on TK-10 renal; 96.5% in the test with ACHN renal. Moreover, the growth is 110% in the test with A498 renal, 99.6% in the test with CCRF-CEM leukemia, 85.1% with MOLT-4 leukemia and 31% in the test with SR leukemia.

Regarding `CCCCCCN1C(=O)CN=C1Nc1ccc2cc3ccc(NC4=NCC(=O)N4CCCCCC)cc3nc2c1`, the growth was 79.9% with SK-MEL-2 melanoma; 56.9% in the test on EKVX NSCLC; 26.7% in the test on SN12C renal; 51.7% in the test with UO-31 renal; 75.9% in the test on TK-10 renal; 67.6% with ACHN renal. Besides, the growth in the test with A498 renal is 104%; with CCRF-CEM leukemia it was 12%; in the test on MOLT-4 leukemia it was 9.83% (active); with SR leukemia it was 0.413% (active).

Turning to `O=C(Nc1ccc(S(=O)(=O)NC2CCCCCC2)cc1)C(c1ccccc1)S(=O)(=O)c1ccc(F)cc1` (stereo not given), the growth in the test on SK-MEL-2 melanoma is -22.9% (active); in the test on EKVX NSCLC, 5.65% (active); in the test with SN12C renal it was 12.6%; with UO-31 renal it was -44.2% (active); in the test with TK-10 renal it was 6.92% (active); in the test with ACHN renal it was 0.641% (active). The growth was -33.2% (active) with A498 renal, 4.59% (active) with CCRF-CEM leukemia, 6.98% (active) with MOLT-4 leukemia and -0.97% (active) in the test with SR leukemia.

As for `NS(=O)(=O)c1ccc(N2Cc3cc(Cl)ccc3OC3=C2C(=O)N(CC2CCCCC2)C3=O)cc1`, the growth was -72.3% (active) in the test with SK-MEL-2 melanoma; -65.1% (active) in the test with EKVX NSCLC; -65.3% (active) in the test on SN12C renal; -84% (active) in the test with UO-31 renal; -96.7% (active) in the test with TK-10 renal; -100% (active) with ACHN renal. The growth in the test on A498 renal is -72.2% (active); in the test with CCRF-CEM leukemia, -38.8% (active); in the test on MOLT-4 leukemia it was -34.9% (active); in the test on SR leukemia, -43.4% (active).
